Screens from PubChem BioAssay.
Hits are enriched below; roughly 1.6% of the tested compounds scored in any of these assays.
KCNQ2 inh = rat KCNQ2 potassium channel inhibitors, primary screen, cell-based, CHO-K1, FluxOR thallium flux, B-score; 310,000 compounds, 1.1% hits; B-score at 10 µM; 20 min; active compounds read low;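 active means fluorescence ratio B-score at most minus 3 library SDs, with starting brightness B-score within 2 library SDs, cut at about -5.5 in these data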
KCNQ2 enhance = potentiators of rat KCNQ2 potassium channel; AID 2239, 2010; CHO-K1 KCNQ2, FluxOR thallium flux fluorescence; active compounds read high; 310,000 compounds, 0.54% hits; Potassium voltage-gated channel subfamily KQT member 2 (Rattus norvegicus), O88943; B-score at 10 µM;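 active means fluorescence ratio B-score at least 3 SD of library B-scores, with initial fluorescence B-score within 3 of them, cut at about 5.3 in these data; same plate scores as AID 2156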;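 further: B-score of peak minus minimum over baseline fluorescence ratio after K+ and Tl+ stimulus; positive B-score means potentiation of KCNQ2 with more thallium influx and brighter signal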
Kir21 conf inh = mouse Kir2.1 channel blockers, retest, confirmation, cell-based, FluxOR thallium flux, duplicate; shares compounds with KCNQ2 enhance; 2,300 compounds, 41% hits; Tl flux remaining, % of negative control (active compounds read low), % at 10 µM; Kir2.1-expressing cells, FluxOR thallium flux fluorescence; active compounds read low;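 active means Primary-screen hit whose thallium flux fell at least 3 control SD below untreated wells in both duplicates, with normal baseline fluorescence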;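 further: 0% = blank wells without stimulus and 100% = stimulated no-compound controls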
HEK293 ctr = counter-screen for Kir2.1 inhibitors: effect in parental HEK293 cells; shares compounds with KCNQ2 enhance; FluxOR thallium flux fluorescence; 0% = unstimulated blank wells; FluxOR signal as % of negative control (100 = no effect), % at 10 µM; 2,300 compounds, 19% hits;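 active means dye signal at least 3 control SD above or below untreated wells in both duplicates, raw fluorescence within 3, either direction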;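 further: percent is based on the flux ratio of peak minus minimum fluorescence over baseline F0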
CHO-K1 ctr = nonspecific thallium flux increase in parental CHO-K1, confirmation, counter-screen for KCNQ2 potentiator project, cell-based, FluxOR thallium flux, duplicate; parental CHO-K1 cells, FluxOR thallium flux fluorescence; zero = vehicle mean+3SD, 100% = vehicle-minus-blank window; activity increase over 3SD of controls, % at 10 µM; shares compounds with KCNQ2 enhance; 1,200 compounds, 43% hits;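 active means signal rise of at least 3 SD above the untreated control mean, in both duplicate wells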;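 further: counter screen of KCNQ2 potentiator hits so any rise reflects channel-independent effects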
KCNQ1 pot spec = human KCNQ1 channel potentiation off-target, confirmation, selectivity assay for KCNQ2 potentiator project, cell-based, CHO, FluxOR thallium flux | activation over 3SD threshold, % at 10 µM | 1,200 compounds, 28% hits | shares compounds with KCNQ2 enhance | AID 2283, 2010 | CHO KCNQ1 stable, FluxOR thallium flux fluorescence; beyond 3SD, as % of vehicle-control signal;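 active means fluorescence ratio rise of at least 3 SD of vehicle wells above their mean, in both replicate wells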;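 further: 0% = vehicle mean plus 3 SD and 100% = vehicle minus unstimulated blank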
KCNQ2 pot confirm = rat KCNQ2 channel potentiators, confirmation, cell-based, CHO, FluxOR thallium flux, duplicate; shares compounds with KCNQ2 enhance; potentiation, less the hit threshold, % at 10 µM; 1,200 compounds, 68% hits; CHO-KCNQ2 cells, FluxOR thallium flux fluorescence;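 active means fluorescence ratio rising 3 SD or more over the vehicle control mean in both replicates, plus primary screen hit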;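 further: peak minus minimum thallium fluorescence divided by baseline after K/Tl stimulus; 0% = vehicle mean plus 3 SD and 100% = vehicle minus unstimulated blank difference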
Kir21 spec = mouse Kir2.1 channel activation off-target, confirmation, selectivity assay for KCNQ2 potentiator project, cell-based, HEK293, FluxOR thallium flux; HEK293 Kir2.1, FluxOR thallium flux fluorescence; activity over 3SD threshold, % at 10 µM; shares compounds with KCNQ2 enhance; 1,200 compounds, 2% hits;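 active means fluorescence ratio rise of at least 3 SD above the vehicle-control mean, seen in both replicates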;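 further: 0% = vehicle mean plus 3 SD and 100% = vehicle minus no-stimulus blank window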
KCNQ2 W236L MoA = potentiators of retigabine-insensitive KCNQ2 W236L, mechanism study for KCNQ2 potentiator project, cell-based, rat KCNQ2 W236L, CHO, automated patch clamp; shares compounds with KCNQ2 enhance; automated patch clamp current; current increase over 3SD of negative controls (%), active compounds read high, % at 25 µM; 940 compounds, 10% hits; AID 2558, 2010;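 active means current increase at least 3 SD of the untreated controls above them in both duplicate recordings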
An asterisk follows results filed as active; i = inactive; . = no result shown.

SMILES | KCNQ2 inh | KCNQ2 enhance | Kir21 conf inh | HEK293 ctr | CHO-K1 ctr | KCNQ1 pot spec | KCNQ2 pot confirm | Kir21 spec | others
Cc1cccn2cc(CCNC(=O)Cc3cccs3)nc12 | i | 0.06 | . | . | . | . | . | .
CCc1ccc(OCC(=O)NNC(=S)NC(=O)C2CCCCC2)c(Br)c1 | i | . | . | . | . | . | . | .
COc1cc(C2NC(=O)NC(C)=C2C(=O)OCC2CCCCC2)ccc1O (centres undefined) | i | 2.2 | . | . | . | . | . | .
Cc1ccc(-n2ncc(Cl)c2C(=O)NC2CC2)cc1 | i | . | . | . | . | . | . | .
CC(=O)Nc1ccc(NC(=O)C(C)Oc2ccc(Cl)cc2Cl)cc1 (centres undefined) | i | 0.1 | . | . | . | . | . | .
CCCCCCCCCCCNC(=O)c1ccoc1C | i | 13.4* | . | . | -20.2 | 65.6* | 36.7* | -64.0 | KCNQ2 W236L MoA=i
CCc1cc(-c2n[nH]c(C)c2-c2nc(C)cs2)c(O)cc1OC | i | 2.65 | 37.0%* | i | . | . | . | .
CCN1CCN(C(=O)c2cc3cc(F)ccc3[nH]2)CC1 | i | 0.03 | . | . | . | . | . | .
O=C(NNC(=S)NC1CCCCC1)c1cccs1 | i | 0.02 | . | . | . | . | . | .
CCCCCCCCCCOC(=O)Cn1c(COc2ccccc2OC)[n+](C)c2ccccc21 | i | . | i | i | . | . | . | .
CN(CC(=O)Nc1cccc(F)c1)C(=O)c1cccc(S(=O)(=O)N2CC3(C)CC2CC(C)(C)C3)c1 (centres undefined) | i | 9.15* | i | i | 92.5* | 16.5* | 1.7* | -26.6 | KCNQ2 W236L MoA=i
CCc1cc2c(CN(C)Cc3ccccc3F)cc(=O)oc2cc1O | i | . | i | i | . | . | . | .
CCOC(=O)C1=C(Cn2cnc3ccccc32)NC(=O)NC1c1cc(C)ccc1C (centres undefined) | i | 6.61* | i | 52.5%* | -10.4 | -15.3 | -7.9 | -39.4 | KCNQ2 W236L MoA=i
CC1=NN(C(N)=S)C(=O)C1N=Nc1ccc(Cl)cc1Cl (centres undefined) | i | 12.5* | i | i | -7.5 | -16.5 | -3.9 | -30.3 | KCNQ2 W236L MoA=i
COC(=O)c1cn(CCOc2ccccc2)c2ccccc12 | i | . | . | . | . | . | . | .
Cn1c(=O)c2c(nc(Br)n2Cc2ccccc2Cl)n(C)c1=O | i | . | . | . | . | . | . | .
COc1ccc(F)cc1C(=O)C1CCCN(Cc2c(C)n(C)n(-c3ccccc3)c2=O)C1 (centres undefined) | i | 0.14 | . | . | . | . | . | .
CCCCCCC(O)(c1ccccc1)C(CN1CCOCC1)c1ccccc1 (centres undefined) | i | 0.4 | . | . | . | . | . | .
O=C(CSc1nc(-c2ccco2)cc(C(F)(F)F)n1)N1CCN(c2ccc(Cl)cc2)CC1 | i | 3.02 | . | . | . | . | . | .
Cc1ccc(F)cc1CNC(=O)C1CCC(=O)N(C2CC2)C1 (centres undefined) | i | . | . | . | . | . | . | .
C/C=C/c1ccc(OCCOCCNCc2ccccc2)c(OC)c1 | i | 0.43 | 30.0%* | i | . | . | . | .
O=C(CCN1C(=O)C2CCCCC2C1=O)N1CCN(S(=O)(=O)c2ccccc2)CC1 (centres undefined) | i | . | . | . | . | . | . | .
O=C(Nc1nc2c(cc3c4c(cccc42)CC3)s1)c1ccccc1Cl | i | 1.69 | . | . | . | . | . | .
CCOc1cc(NC(=O)C(C)C)c(OCC)cc1NC(=O)Nc1ccccc1 | i | . | . | . | . | . | . | .
CCc1nc(SCC(=O)Nc2cc(C)on2)c2c(=O)n(C)c(=O)n(C)c2n1 | i | 0.93 | . | . | . | . | . | .
SMILES | KCNQ2 inh | KCNQ2 enhance | Kir21 conf inh | HEK293 ctr | CHO-K1 ctr | KCNQ1 pot spec | KCNQ2 pot confirm | Kir21 spec | others
O=C(Nc1cccnc1)c1ccc(Oc2ccccc2)cc1 | i | 18.4* | i | i | -12.4 | -17.9 | 85.1* | -49.0 | KCNQ2 W236L MoA=i
CCc1nc(SCC(=O)c2ccccc2)c2c(=O)n(C)c(=O)n(C)c2n1 | i | 5.4* | i | i | -24.8 | -18.9 | 5.8* | -23.1 | KCNQ2 W236L MoA=i
COc1cc(CNc2ccc(NC(C)=O)cc2)ccc1OCc1ccccc1C | i | 5.53* | i | i | -15.2 | -21.8 | -16.2 | -44.8
NC(=O)c1cccnc1Oc1ccc(Cl)cc1 | i | . | . | . | . | . | . | .
COc1cc(OC)c(C2=NOC(C(=O)N3CCCc4ccccc43)C2)cc1Cl (centres undefined) | i | 0.18 | . | . | . | . | . | .
COc1ccc(Cn2c(/C=C/c3ccccc3)nc3ccccc32)cc1 | i | . | . | . | . | . | . | .
O=C(COCCOCC(=O)N(c1ccccn1)C1CCCCC1)N(c1ccccn1)C1CCCCC1 | i | 0.07 | . | . | . | . | . | .
CCCCOc1ccc(CCC(=O)N/N=C/c2ccco2)cc1 | i | 9.1* | i | i | 47.1* | 65.4* | 33.3* | -38.5 | KCNQ2 W236L MoA=i
CCN(CC)C(=O)CSc1nc2ccccc2c(=O)n1-c1cccc(OC)c1 | i | . | . | . | . | . | . | .
N#Cc1ccc(CSc2nnc(-c3ccccc3)n2Cc2ccco2)cc1 | i | . | . | . | . | . | . | .
S=C(NCc1ccccc1)N1CCN(C2CCCCC2)CC1 | i | 0.44 | . | . | . | . | . | .
CN(C)CCNC(=O)COc1ccc(C23CC4CC(CC(C4)C2)C3)cc1 | i | . | 41.0%* | i | . | . | . | .
CCOc1cc(CNc2ccc(O)cc2)cc(Br)c1OCc1ccccc1F | i | . | . | . | . | . | . | .
C=CCn1c(SCc2ccc(Br)cc2F)nc2cc(C(=O)O)ccc2c1=O | i | 5.35* | i | i | -14.9 | -20.1 | -2.0 | -29.3 | KCNQ2 W236L MoA=i
O=C(Nc1ccc(C(=O)N2CCOCC2)cc1)c1cc(-c2cccnc2)nc2ccc(Cl)cc12 | i | 0.35 | . | . | . | . | . | .
O=C(CN1C(=O)CC(c2ccccc2)S(=O)(=O)c2ccccc21)N1CCCCC1 (centres undefined) | i | . | . | . | . | . | . | .
COc1ccc(C(=O)CCS(=O)(=O)c2ccc(F)cc2)cc1OC | i | 6.64* | i | i | 36.3* | 60.0* | 24.1* | -51.9 | KCNQ2 W236L MoA=6.0%*
